# Assay results as given in the supplement of paper PMC6522484.
# ± gives the standard deviation of the averaged measurements.
# Legend:
# DLD1 [1] = test: cell viability (CellTiter-Glo) relative to plate median (fraction of plate median); higher = more viable cells; details: 5 µM; treatment time 24 h; reporter: 7TFP
# Summary of the method: (§1)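 On parallel plates, a Tecan F500 reader recorded either firefly luciferase or CellTiterGlo luminescence. The plates held colorectal cancer cells stably transduced with lentiviral TCF/Wnt firefly luciferase reporters (7TFP or TCF4/Wnt), seeded in 384-well format and treated 24 h later with library compounds at a final 5 µM for 24 h. Per-well signals were normalised to the plate median (webcellHTS2, additive, no log transformation), and two independent replicates were averaged.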
# HCT116 = test: as above; details: 5 µM; treatment time 24 h; reporter: TCF4/Wnt
# Summary of the method: as §1
# SW480 [2] = test: as above; details: 5 µM; treatment time 24 h; reporter: 7TFP
# Summary of the method: as §1
# DLD1 [3] = test: TCF/Wnt firefly luciferase reporter signal relative to plate median (fraction of plate median); higher = higher Wnt reporter signal; details: 5 µM; treatment time 24 h; reporter: 7TFP
# Summary of the method: as §1
# SW480 [4] = test: as above; details: 5 µM; treatment time 24 h; reporter: 7TFP
# Summary of the method: as §1
Compound,cell viability (DLD1 [1]),cell viability (HCT116),cell viability (SW480 [2]),TCF/Wnt firefly luciferase reporter signal (DLD1 [3]),TCF/Wnt firefly luciferase reporter signal (SW480 [4])
C[C@@H]1O[C@@H]1P(=O)(O)O,1.04,0.995 ± 0.15,1.06 ± 0.028,1.03 ± 0.028,0.997 ± 0.22
O=C(O)c1cccc(O)c1O,1.01 ± 0.047,1.14 ± 0.035,1.02 ± 0.068,0.954 ± 0.034,0.947 ± 0.0085
CCCC(=O)Nc1ccc(OCC(O)CNC(C)C)c(C(C)=O)c1 (stereo not given),0.942 ± 0.11,0.966 ± 0.019,0.876 ± 0.1,0.957 ± 0.12,1.01 ± 0.035
NC[C@H]1O[C@H](O[C@H]2[C@H](O)[C@@H](O[C@H]3O[C@H](CO)[C@@H](O)[C@H](N)[C@H]3O)[C@H](N)C[C@@H]2N)[C@H](N)C[C@@H]1O,0.854 ± 0.012,0.922 ± 0.073,0.998 ± 0.06,0.992 ± 0.0042,1.05 ± 0.076
CC1(C)C[C@@H]2/C(CO)=C\C=C/[C@@](C)(O)CC[C@]21O,1.08 ± 0.2,0.946 ± 0.063,1 ± 0.022,1.11 ± 0.24,0.818 ± 0.093
O=c1c(O)c(-c2ccc(O)cc2)oc2ccccc12,0.975 ± 0.05,1.16 ± 0.05,1.01 ± 0.034,1.05 ± 0.028,0.957 ± 0.047
CC1=CCCC(C)=CCC(C)(C)C=CC1 [HUMULENE (alpha)],0.978 ± 0.013,1.01 ± 0.027,0.965 ± 0.021,1.04,1.15 ± 0.13
CC(=O)O[C@@H]1CC2C(C)(C)[C@H](O)CC[C@]2(C)C2CC[C@@]3(C)[C@H](c4ccoc4)OC(=O)C4OC43[C@@]21C (stereo partly drawn) [alpha-DIHYDROGEDUNOL],1.03 ± 0.028,1.01 ± 0.032,1.03,1.02 ± 0.18,0.954 ± 0.025
O=C1CN2Cc3c(ccc(Cl)c3Cl)N=C2N1,1.05 ± 0.081,1.04,1 ± 0.011,1.19 ± 0.092,0.98 ± 0.13
O=C(O)CCCCCCCCCCCC[C@@H]1C=CCC1,1 ± 0.055,1.03 ± 0.058,0.966 ± 0.1,1.15 ± 0.014,1 ± 0.096
NS(=O)(=O)c1cc(C(=O)O)c(NCc2ccco2)cc1Cl,0.993 ± 0.0099,1.04,1.09 ± 0.042,1.095 ± 0.0071,1.13 ± 0.057
CC(C)(Oc1ccc(Cl)cc1)C(=O)O,1.04 ± 0.021,1.17 ± 0.057,1.035 ± 0.0071,1.07 ± 0.13,1.1 ± 0.057
CCCc1nc(C)c2c(O)nc(-c3cc(S(=O)(=O)N4CCN(CC)CC4)ccc3OCC)nn12,0.948 ± 0.022,1.02 ± 0.061,0.9505 ± 0.005,1.05 ± 0.021,1.07 ± 0.042
CCCOc1ccc2[nH]c(NC(=O)OC)nc2c1,0.979 ± 0.011,1.08 ± 0.2,1.13 ± 0.071,0.959 ± 0.21,0.957 ± 0.035
COc1cccc(OC)c1C(=O)N[C@@H]1C(=O)N2[C@@H]1SC(C)(C)[C@@H]2C(=O)O,1.05 ± 0.071,1.17 ± 0.042,1.07 ± 0.035,1.14 ± 0.21,1.06 ± 0.16
CCC(=O)OC1[C@@H]2CC3=C4CC(=O)O[C@@H](c5ccoc5)[C@]4(C)CCC3[C@@](C)(C2=O)[C@@H](CC(=O)OC)C1(C)C (stereo not given in full),0.932 ± 0.087,1.03 ± 0.046,1 ± 0.027,0.969 ± 0.012,0.979 ± 0.19
CC(CCC(=O)O)[C@H]1CCC2C3C[C@H](O)[C@@H]4C[C@H](O)CC[C@]4(C)C3CC[C@@]21C (stereo partly drawn) [alpha-HYDROXYDEOXYCHOLIC ACID],1.04 ± 0.13,1.1 ± 0.078,1.06 ± 0.014,0.947 ± 0.1,0.974 ± 0.052
Cc1cnc(NC(=O)C2=C(O)c3ccccc3S(=O)(=O)N2C)s1,1.01 ± 0.04,1.05 ± 0.078,0.995 ± 0.079,1.02 ± 0.031,1.03 ± 0.044
COc1c2c(c(O)c3c4c(c(C)cc13)C1OC3(C(OC)OC)OC1C(O[C@H]1C[C@@H](O)[C@@](O)(C(C)=O)[C@H](C)O1)(O4)C3(O)CO)C(=O)C(O)CC2O[C@H]1C[C@@](C)(O)[C@H](OC(C)=O)[C@H](C)O1 (stereo not given in full) [Trioxacarcin B],1.09 ± 0.29,1.11 ± 0.014,1.06,0.739 ± 0.21,0.893 ± 0.14
CC1(C)C(=O)CC[C@@]2(C)C1C[C@@H](O)[C@@]1(C)C3=CC(=O)O[C@@H](c4ccoc4)[C@]3(C)CCC21 (stereo not given in full),0.9595 ± 0.0035,1.06,0.969 ± 0.027,0.937 ± 0.028,0.967 ± 0.013
CCCC(=O)Nc1ncnc2c1ncn2[C@@H]1O[C@@H]2COP(=O)(O)O[C@H]2[C@H]1OC(=O)CCC,0.945 ± 0.055,0.957 ± 0.026,0.987 ± 0.0071,1.11 ± 0.17,1.09 ± 0.014
O=C(O)C1=C(CSc2nnnn2CS(=O)(=O)O)CS[C@@H]2[C@H](NC(=O)[C@H](O)c3ccccc3)C(=O)N12,0.951 ± 0.025,1.05 ± 0.071,0.973 ± 0.052,0.915 ± 0.023,0.968 ± 0.04
CCn1cc(C(=O)O)c(=O)c2cc(F)c(N3CCNCC3)nc21,1.05 ± 0.064,0.98 ± 0.071,1.05 ± 0.083,1.065 ± 0.0071,1.04 ± 0.028
O=CN(O)CCCC(NC(=O)C(CO)NC(=O)C1COC(c2ccccc2O)=N1)C(=O)NCCC(=O)NC1CCCN(O)C1=O (stereo not given) [Oxachelin hydrate],1.09 ± 0.13,1.11 ± 0.12,1.02 ± 0.05,1.2 ± 0.014,0.946 ± 0.16
CC(C)c1ccc2c(c1)CC[C@H]1[C@](C)(CN)CCC[C@]21C,1.04 ± 0.028,1.07 ± 0.092,1.06 ± 0.028,1.18 ± 0.071,1.03 ± 0.13
O=c1ccc2ccc(O)cc2o1,0.995 ± 0.036,0.972 ± 0.014,1.03 ± 0.028,0.936 ± 0.13,0.935 ± 0.042
NCCc1c[nH]cn1,1.06 ± 0.028,1.02 ± 0.021,1.04 ± 0.062,1.12,1.06 ± 0.014
O=C1C(CC[S+]([O-])c2ccccc2)C(=O)N(c2ccccc2)N1c1ccccc1 (stereo not given),1.07 ± 0.028,1.09 ± 0.064,1.035 ± 0.0071,0.857 ± 0.079,0.885 ± 0.089
Nc1nc2c(ncn2COCCO)c(=O)[nH]1,1 ± 0.11,1.01 ± 0.034,0.955 ± 0.078,0.991 ± 0.056,0.973 ± 0.053
CCCOc1ccccc1-c1nc2[nH]nnc2c(=O)[nH]1,0.985 ± 0.035,0.973 ± 0.14,0.909 ± 0.058,1.01 ± 0.064,0.951 ± 0.084
